Test results as given in PubChem BioAssay AID1851 (National Center for Advancing Translational Sciences (NCATS), 2009).
The whole screen tested about 16,000 compounds, of which about 5,800 (36%) were called active. Roughly 23% stayed inconclusive and do not appear here. The call rests on the fitted dose curve; in most records, active means well fitted curve in the direction sought with a large enough effect; inconclusive means small, poorly fitted or top-dose-only effect, or effect the other way; inactive means no such curve, though single readings can be large or run the other way. Some of the results follow.

Each compound was assayed against Cytochrome P450 2C19 (Homo sapiens) (UniProt P33261) (assay: Cytochrome panel assay with activity outcomes). Details: recombinant CYP, pro-luciferin dealkylation, luminescence, p450-cyp2c19; series mostly up to 57.1 µM.
On the % scale 0 is the no-effect control and ±100 the full control effect.

Cytochrome P450 2C19 (Homo sapiens), sequence (P33261 whole entry, looked up): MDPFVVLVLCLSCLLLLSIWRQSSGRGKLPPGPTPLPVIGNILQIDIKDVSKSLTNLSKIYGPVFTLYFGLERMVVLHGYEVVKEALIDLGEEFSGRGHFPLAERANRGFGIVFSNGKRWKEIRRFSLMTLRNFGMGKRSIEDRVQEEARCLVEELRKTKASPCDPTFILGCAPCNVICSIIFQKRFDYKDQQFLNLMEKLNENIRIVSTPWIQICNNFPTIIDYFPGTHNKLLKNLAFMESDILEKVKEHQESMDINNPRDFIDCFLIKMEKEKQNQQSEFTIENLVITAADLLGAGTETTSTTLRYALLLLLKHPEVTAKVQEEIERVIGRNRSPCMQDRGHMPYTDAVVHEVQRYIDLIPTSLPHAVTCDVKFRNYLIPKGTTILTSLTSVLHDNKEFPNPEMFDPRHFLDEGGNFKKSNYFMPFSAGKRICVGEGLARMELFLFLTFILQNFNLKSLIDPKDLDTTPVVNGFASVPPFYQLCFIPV

AC50, active:
Cc1ccc2nc(Nc3nc(-c4ccccc4)cc(=O)[nH]3)nc(C)c2c1 3.16 µM
C/C(=N\NC(=O)c1ccc(Br)cc1)c1ccccc1 2.82 µM
CCn1c(CC(=O)Nc2ccc(C)cc2)nnc1SCC(=O)NCCc1ccccc1 22.4 µM
O=C(CN(Cc1ccccc1)S(=O)(=O)c1ccc2c(c1)OCCO2)N/N=C/c1ccc(F)cc1 3.98 µM
CNc1oc(-c2ccc(Cl)cc2)nc1C#N 11.2 µM
CCCCn1c(SCc2c(C)noc2C)nc2cc(S(N)(=O)=O)ccc21 14.1 µM
c1ccc2sc(NC3=NCN(C4CCCCCC4)CN3)nc2c1 1.12 µM
COc1ccc(S(=O)(=O)Nc2ccc(S(=O)(=O)N3CCCCC3)cc2)cc1C 2.82 µM
O=C1CC(c2cccc(F)c2)SC(N(c2ccccc2)c2ccccc2)=N1 (stereo not drawn) 5.01 µM
Cc1cccc(NC(=S)N(CCc2nc3cc(C)c(C)cc3[nH]2)Cc2cccnc2)c1 3.16 µM
COc1ccc2[nH]cc(CCNc3nc(-c4cccnc4)nc4ccccc34)c2c1 0.501 µM
Cc1ccc(OCC(O)Cn2c3ccccc3c3ccccc32)cc1 (stereo not drawn) 1.26 µM
CC(C)C(=O)N1CCN(c2ccccc2NC(=O)c2cccc(Cl)c2)CC1 14.1 µM

AC50, inactive:
Cc1ncc([N+](=O)[O-])n1CC(=O)NCc1ccccc1
C[C@@]12CC3CC(N)(C1)C[C@@](C)(C3)C2
CC(C)(C)NC[C@@H](O)COc1ccccc1C1CCCC1
CCOC(=O)/C(C#N)=C\N(C)C
CNc1ncnc2c1ncn2[C@@H]1O[C@H](CO)[C@@H](O)[C@@H]1O
COC(=O)C1CC1C(NC(=O)[C@H]1CCCCN1)c1ccccc1 (stereo partly drawn)
Cc1ccc(S(N)(=O)=O)cc1NC(=O)/C=C/c1cccs1
CC(C)NC[C@H](O)c1ccc2ccccc2c1
Cn1c(=O)c2cc(S(=O)(=O)NCCC(=O)NCc3ccccc3Cl)ccc2n(C)c1=O
CC(C)NC[C@@H](O)COc1ccc(CCOCC2CC2)cc1

activity, negative = inhibition, inactive:
CCC[C@@H]1O[C@@H]2C[C@@H]3[C@H]4CCC5=CC(=O)C=C[C@@]5(C)[C@H]4[C@H](O)C[C@@]3(C)[C@@]2(C(=O)CO)O1 -18.8% [at 25.6 µM]
O=C(O)CCCc1ccc2ccccc2c1 0.826% [at 11.4 µM]
C#CCSc1n[nH]c(-c2ccco2)n1 0.772% [at 11.4 µM]
CC(C)Cn1cnc2c(SCc3ccccn3)nc(N)nc21 9.26% [at 11.4 µM]
NC(N)=N/N=C(\c1ccc(Cl)cc1)C1CC1 -27.1% [at 11.4 µM]
